Data from PubChem BioAssay AID504465 (National Center for Advancing Translational Sciences (NCATS), 2011).
About 210 (10%) of roughly 2,100 compounds were called active. Not shown: some 53% with an inconclusive outcome. Calls come from the whole dose curve; as a rule, active = well fitted inhibition curve with a large enough effect; inconclusive = small, poorly fitted or top-dose-only effect, or effect the other way; inactive = no such curve, though single readings can be large or run the other way. The list shows a part of the results. Where a call stands in place of a potency, no number is given.

Test: IN Cell qHTS Assay for Inhibitors of the mTORC1 Signaling Pathway in MEF (Tsc2-/-, p53-/-) Cells: Sytravon; note: nearly all actives have a fitted effect of over 60% in size
Details: phospho-rpS6 immunofluorescence, 24 h; series mostly up to 38.3 µM
Outline: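 Tsc2-/-, p53-/- MEFs (empty-vector) treated with compound 24 h at 37 degree Celsius, then fixed and stained for phospho-rpS6 Ser235/236 (Alexa-488) plus Hoechst. Reported as % positive cells, thresholds set against 7.5 nM rapamycin and DMSO wells.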
Potency is the fitted concentration of half-maximal effect.

| Structure (SMILES) | Potency |
| --- | --- |
| O=C(Nc1ccc(F)cc1F)c1noc2c1CCc1ccccc1-2 | inactive |
| CCOC(=O)c1cnc2ccc(C)cc2c1Nc1ccc(OCc2ccccc2Cl)cc1 | inactive |
| COc1ccc(NC(=O)CSCc2cnn(-c3ccccc3)c2-n2cccc2)cc1 | inactive |
| CCOC(=O)c1c(C)[nH]c(CCC(=O)Nc2cc(C)cc(C)c2)c1C | inactive |
| CCOc1ccc(C2=C(C(C)=O)Sc3nnc(C)n3N2C(C)=O)cc1 | inactive |
| COc1ccc(S(=O)(=O)Nc2ccc3oc4c(c3c2)CCCC4)cc1 | inactive |
| CCn1cc2nc(SCC(=O)Nc3cccc(Cl)c3C)n(Cc3ccc(Cl)cc3)c(=O)c2n1 | inactive |
| Cc1ccc(-c2noc(CCCC(=O)NCc3ccco3)n2)cc1 | inactive |
| Cc1ccc(NC(=O)c2c(C)oc3ccc(O)c(CN4CCCCCC4)c23)c(C)c1 | inactive |
| CC1C(=O)Nc2ccc(S(=O)(=O)Nc3ccccc3Br)cc2NC1=O (configuration not stated) | inactive |
| COc1ccc(CCNC(=O)c2nn(C)c3c2CSc2ccccc2-3)cc1OC | inactive |
| Cc1ccc(OCC(=O)Nc2nnc(SCc3cc(=O)n4cc(C)ccc4n3)s2)cc1 | inactive |
| O=C(Nc1ccc(Br)cc1)c1cc(S(=O)(=O)N2CCc3ccccc32)ccc1F | inactive |
| COc1ccccc1N1CCN(CC(O)COc2ccc(C)cc2C(C)(C)C)CC1 (configuration not stated) | inactive |
| CCN(CC)CCCNc1ncnc2c1cnn2-c1ccc(C)c(C)c1 | inactive |
| CN1CCc2c(sc(NC(=O)CSc3ccc(F)cc3)c2-c2nc3ccccc3s2)C1 | inactive |
| CCOc1ccccc1C(=O)N(Cc1ccco1)Cc1ccccc1F | inactive |
| CC1=Nc2cc(C(=O)NC3CCCC3)ccc2Sc2ccc(Br)cc21 | inactive |
| COc1ccc(Cn2ccc3nc(C)c(C(=O)N4CCN(c5ccc(OC)cc5)CC4)cc3c2=O)cc1 | inactive |
| CC(C)(C)c1ccc(OCC(=O)NCC2(N3CCOCC3)CCCCC2)cc1 | inactive |
| Cc1cc(C)c(NC(=O)Cn2c(=O)n(Cc3ccc(C(=O)NCc4ccc5c(c4)OCO5)cc3)c(=O)c3ccccc32)c(C)c1 | 4.14 µM (active) |
| COC(=O)c1ccc([C@H]2Nc3ccc(S(=O)(=O)Nc4ccc(F)cc4)cc3[C@H]3C=CC[C@H]32)cc1 | inactive |
| COc1ccc(CCCc2nnc(SCC(=O)Nc3cccc(F)c3C)o2)cc1 | inactive |

| Structure (SMILES) | Potency |
| --- | --- |
| CN1CCN(C2(CNC(=O)COc3ccc(C(C)(C)C)cc3)CCCCC2)CC1 | 14.7 µM (active) |
| Cc1ccc(CNCc2c(C(=O)O)n(Cc3ccc(C)cc3)c3cc(C)ccc23)cc1 | inactive |
| CCN(CC)c1cc(C)c2cc(NC(=O)c3ccccc3Cl)ccc2n1 | inactive |
| CCOC(=O)N1CCc2c(sc3c2C(=O)NC(c2ccc(C(=O)OC)cc2)N3)C1 (configuration not stated) | inactive |
| CCC(C(=O)N1CCN(c2cc(Cl)ccc2C)CC1)n1nc(C)c2sc3ccccc3c2c1=O (configuration not stated) | inactive |
| O=C(Nc1ccc(C(F)(F)F)cc1)c1cc(S(=O)(=O)NC2CCCCC2)ccc1F | inactive |
| COc1ccc(CNCCC(c2ccc(C)cc2)c2ccco2)cc1 (configuration not stated) | inactive |
| Cc1cccc(Cn2c(CNC(=O)c3ccccc3)nc3ccccc32)c1 | inactive |
| CCC(C)NC(=O)c1ccc2c(c1)N=C(C)c1cc(C)ccc1S2 (configuration not stated) | inactive |
| CCN(CC)CCCNC(=O)c1nn(C)c2c1CSc1ccccc1-2 | inactive |
| COc1cccc(-n2c(SCc3cccc(C)c3)nc3c([nH]c4ccccc43)c2=O)c1 | inactive |
| Cc1c(Cl)ccc2sc(NC(=O)c3ccc(S(=O)(=O)N4CCCc5ccccc54)cc3)nc12 | inactive |
| O=C(CSc1nc(-c2ccccc2)[nH]c1-c1ccccc1)Nc1ccc2c(c1)OCO2 | inactive |
| Cc1c(C(=O)N2CCC(C)CC2)c(S(=O)(=O)N(Cc2ccccc2)C(C)(C)C)c(C)n1C | inactive |
| CC1=C(C(=O)Nc2ccc(Cl)cc2)C(c2ccccc2)n2ncc(C(=O)Nc3ccccc3)c2N1 (configuration not stated) | inactive |
| CCN(CC)c1nc2ccccc2nc1C(=O)Nc1ccc(C(C)=O)cc1 | inactive |
| CCCCOc1cccc(C(=O)N2CCN(CCc3ccncc3)CC2)c1 | inactive |
| COc1ccccc1N1CCN(S(=O)(=O)c2ccc(-n3cnnn3)cc2)CC1 | inactive |
| Cc1cccc(C2C=C(c3ccc(C)c(C)c3)Nc3nnnn32)c1 (configuration not stated) | inactive |
| Cc1nnc(NC(=O)c2nc(S(=O)(=O)Cc3ccccc3)ncc2Cl)s1 | 16.5 µM (active) |
| COc1cc(S(=O)(=O)NCCc2c(C)[nH]c3ccccc23)c(C)cc1C | inactive |
| COc1ccc(CNC(=O)c2cc(-c3ccc(Br)s3)nc3ccccc23)c(OC)c1 | inactive |
| CS(=O)(=O)c1ncc(Cl)c(C(=O)N(Cc2ccc(Cl)cc2)Cc2ccco2)n1 | 2.33 µM (active) |

| Structure (SMILES) | Potency |
| --- | --- |
| Cc1ccccc1Nc1c(-c2ccc(Cl)s2)nc2cccc(C)n12 | inactive |
| Cc1ccccc1NC(=O)CCn1cnc2onc(-c3ccc(F)cc3)c2c1=O | inactive |
| COc1ccc(NC(=O)CSc2nc3ccccc3n2Cc2cccc(OC)c2)cc1 | 11.7 µM (active) |
| COCCCNC(=O)c1sc2nc(C)c(C(=O)Nc3ccc(C)cc3C)c(-c3ccc(Cl)cc3)c2c1N | inactive |
| COc1ccc(Cl)cc1NC(=O)c1c(NCc2cccs2)sc2c1CCC(C)C2 (configuration not stated) | inactive |
| CSc1ncc(Cl)c(C(=O)N(C)c2ccccc2)n1 | inactive |
| O=C(NCC1CCN(Cc2cccc(F)c2)CC1)c1cc2ccc3cccnc3c2[nH]1 | inactive |
| Cc1ccc(C(=O)n2nc(C)c(S(=O)(=O)N3CCCCCC3)c2C)cc1 | inactive |
| CN(C)C1(CNC(=O)COc2ccc(C(C)(C)C)cc2)CCCCC1 | inactive |
| CCCCC1CCC(C(=O)N2CC(=O)Nc3ccc(F)cc3C2c2ccc(F)cc2)CC1 (configuration not stated) | 16.5 µM (active) |
| COc1ccc(CC(=O)Nc2sc3c(c2C(=O)Nc2cccc(C)c2)CCCCC3)cc1 | 11.7 µM (active) |
| Cc1ccc(S(=O)(=O)c2nc(-c3cccs3)oc2SCC(=O)Nc2cc(C)cc(C)c2)cc1 | 16.5 µM (active) |
| O=C(CC1(O)C(=O)N(Cc2ccccc2)c2ccc(Br)cc21)c1ccccc1 (configuration not stated) | 16.5 µM (active) |
| Cc1ccc(NC(=O)C2CCCN(S(=O)(=O)c3ccc4c(c3)CCCC(=O)N4)C2)cc1Cl (configuration not stated) | inactive |
| COc1ccccc1CCNC(=O)C(=O)NCC(c1cccnc1)N1CCN(c2ccccc2)CC1 (configuration not stated) | inactive |
| Cc1cccc(C(=O)Nc2c(C(=O)NCc3ccc(Cl)cc3)sc3nc(C)cc(C)c23)c1 | inactive |
| CN(C)S(=O)(=O)c1ccc(C(=O)Nc2ccc(-n3nncc3-c3ccccc3)cc2)cc1 | inactive |
| CCN1C(C(=O)c2ccccc2)=C(OC(=O)COc2ccc(OC)cc2)c2ccccc2S1(=O)=O | inactive |
| CCOC(=O)c1cc(-c2ccccc2)n(-c2cccc(C(=O)N(C)c3ccc(C)cc3)c2)c1C | inactive |
| Cc1cc(C)c2c(=O)cc(CSCC(=O)Nc3nnc(C)s3)[nH]c2c1 | inactive |
| COc1ccccc1C(=O)Nc1ccc2nc(N3CCC(C)CC3)cc(C)c2c1 | inactive |
| Cc1ccc(Nc2nc(Nc3ccc(C)c(C)c3)nc(N3CCOCC3)n2)cc1C | 0.656 µM (active) |
| CCOC(=O)c1sc2ccccc2c1S(=O)(=O)Nc1ccc(CC)cc1 | inactive |

| Structure (SMILES) | Potency |
| --- | --- |
| CCc1nn(CC(=O)NCc2ccccc2Cl)c(=O)c2cccn12 | 3.29 µM (active) |
| Cc1ccccc1CSCCNC(=O)C1CCN(S(=O)(=O)Cc2ccccc2)CC1 | inactive |
| COc1cccc(NC(=O)CSc2c3c(nc4ccccc24)CCCC3)c1 | inactive |
| COc1ccc(CCN2C(=O)c3[nH]nc(-c4ccccc4O)c3C2c2cccc(OC)c2)cc1 (configuration not stated) | 20.7 µM (active) |
| COc1ccc2c(c1)c(=O)c(S(=O)(=O)c1ccc(Cl)cc1)cn2C | inactive |
| CCSc1ccccc1C(=O)Nc1ccc(-c2nc3ccccc3s2)c(O)c1 | 4.65 µM (active) |
| COC(=O)c1c(-c2ccc(Cl)cc2)noc1N1CCN(c2cc(C)ccc2C)CC1 | inactive |
| CNS(=O)(=O)c1cn(CC(=O)N2CCN(c3cccc(Cl)c3)CC2)cc1S(=O)(=O)NC | inactive |
| Cc1ccc(-n2c(SCc3ccccc3C)nc3[nH]ncc3c2=O)cc1C | inactive |
| CC(C)c1ccc(S(=O)(=O)Nc2ccc3oc4c(c3c2)C(=O)CC(C)(C)C4)cc1 | inactive |
| O=C(NC1CCN(Cc2ccccc2)CC1)c1ccc(Cn2c(=O)c3ccccc3n(Cc3ccc(F)cc3)c2=O)cc1 | 2.61 µM (active) |
| CCOc1ccc(-c2cc(CCCC(=O)NCCc3ccc(OC)c(OC)c3)no2)cc1 | inactive |
| CC(C)CCNC(=O)c1cccc(Nc2nc3ccccc3n3nnnc23)c1 | 4.14 µM (active) |
| CCS(=O)(=O)c1ncc(Cl)c(C(=O)Nc2ccc(S(=O)(=O)N(C)c3ccccc3)cc2)n1 | 0.927 µM (active) |
| COc1ccc(Nc2cc(C(=O)NCCCN(C)Cc3ccccc3)c3ccccc3n2)cc1 | inactive |
| COc1ccccc1N1CCN(C(=O)c2nc(SC)ncc2Cl)CC1 | inactive |
| CCOC(=O)c1cc(-c2ccccc2)n(CCC(=O)Nc2ccc(C(F)(F)F)cc2)c1C | inactive |
| CC(C(=O)NCc1cccc(Br)c1)n1ncn2cccc2c1=O (configuration not stated) | 1.47 µM (active) |
| COc1ccc(NC(=O)CCn2cnc3onc(-c4ccc(F)cc4)c3c2=O)cc1OC | inactive |
| CCSc1oc(-c2ccc(F)cc2)nc1S(=O)(=O)c1ccc(C)cc1 | inactive |
| CCc1ccc(C(=O)c2cnc3ccc(F)cc3c2S(=O)(=O)c2ccccc2)cc1 | 4.65 µM (active) |
| CC1CCCN(CCCNC(=O)c2cc(Sc3ccc(F)cc3)nc3ccccc23)C1 (configuration not stated) | inactive |
| Cc1ccccc1C(=O)Nc1cccc(OCc2cc(=O)n3cccc(C)c3n2)c1 | inactive |
